This is a sample that favours compounds with a hit; in the whole collection about 4.1% have one here.
TIM10 inh: growth inhibitors of isogenic TIM10 control yeast, primary screen, counter-screen for tim10-1 yeast inhibitor project, luminescence, uHTS. S. cerevisiae TIM10 strain growth, BacTiter-Glo luminescence, 24 h. hit rate 1.4% among 330,000. inhibition, % at 10 µM;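 active = inhibition of 40% or more at the single tested concentration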;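 note: wild-type TIM10 isogenic control strain grown at permissive 25 °C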
tim10-1 inh: growth inhibitors of tim10-1 mutant yeast, primary screen, luminescence, uHTS | S. cerevisiae tim10-1 ts strain growth, BacTiter-Glo, 24 h | inhibition, % at 20 µM | hit rate 2.2% among 330,000 | AID 463190, 2010;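 active = inhibition of at least 40%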;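 note: mutant grown at 25 °C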
NALP1 inh: NALP1 inflammasome inhibitors in reconstituted yeast, colorimetric, S. cerevisiae, triplicate retest; S. cerevisiae NALP1/ASC/caspase-1 growth, X-gal OD620, 72 h; inhibition, % at 10 µM; hit rate 0.61% among 280,000; AID 2071, 2009; in the data active = inhibition mostly above about 24%, no sharp cut-off; inactive = mostly below about 32%
NALP3 yeast inh: NALP3 inflammasome inhibitors in reconstituted yeast, primary screen, luminescence, uHTS; hit rate 0.39% among 330,000; inhibition, % at 10 µM; Yeast reconstituted NLRP3/ASC/caspase-1, beta-gal luminescence, 24 h;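 active = inhibition of 50% or more; inactive = inhibition below 50%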
tim23-1 inh: growth inhibitors of tim23-1 mutant yeast, primary screen, luminescence, uHTS | S. cerevisiae tim23-1 growth, BacTiter-Glo luminescence, 24 h | inhibition, % at 20 µM | hit rate 1.3% among 330,000;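 active = growth inhibition of the mutant yeast at or above 50%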;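 note: temperature-sensitive mutant grown at 25 °C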
tim10-1 confirm: growth inhibitors of tim10-1 mutant yeast, confirmation, single concentration, luminescence, S. cerevisiae; S. cerevisiae tim10-1 ts strain growth, BacTiter-Glo, 24 h; hit rate 56% among 7,400; inhibition, % at 20 µM; AID 463213, 2010; shares compounds with tim10-1 inh;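 active = inhibition of yeast growth at or above a set limit in either of two repeat tests at 20 µM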;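 note: tim10-1 mutant grown at permissive 25 °C to find synthetic lethal compounds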
Of the large screens only hits and unclear results are named; the others gave an inactive call (follow-up assays come after a bar, where shown).

CCOC(=O)C1CCN(S(=O)(=O)c2ccc(OC)c(Cl)c2Cl)CC1	tim10-1 inh 40 | tim10-1 confirm inactive
COc1ccc(OC)c(C(=O)CSc2nccc(-c3ccc(Br)cc3)n2)c1	none
Cc1ccc(C(=O)ONc2ccc(N=NC(=O)c3ccccc3O)cc2)cc1	tim10-1 inh 43.4, NALP1 inh 42.5 | tim10-1 confirm inactive
Cc1cc2ncn(C(=O)c3c(-c4ccccc4Cl)noc3C)c2cc1C	none
COc1ccc(/C=C(\C#N)C(=O)N2COCC2(C)C)cc1	tim10-1 inh 47 | tim10-1 confirm 31
O=C(Nc1ccncc1)c1cc2ccccc2cc1O	none (no result: NALP1 inh)
CC(=O)N1CCc2cc(S(=O)(=O)NC(Cc3ccccc3)C(=O)O)ccc21 (stereo not given)	none
CN1N=C(c2ccc(Cl)cc2)CC(c2ccc(Cl)cc2)C1=O (stereo not given)	tim10-1 inh 42 | tim10-1 confirm inactive
Cn1cc(SCC(=O)Nc2ccc3c(c2)OCO3)c2ccccc21	none
COc1ccc(/C=C/c2nc3ccccc3n2Cc2ccccc2OC)cc1	none
O=C(Nc1ccc(C(F)(F)F)cc1)c1ccccc1	none (no result: NALP1 inh)
COc1ccc(-c2ccc3oc(-c4ccc(OC)cc4)c(-c4ccc(OC)cc4)c3c2)cc1	none (no result: NALP1 inh)
Cc1ccccc1NC(=O)CCS(=O)(=O)c1ccc(Br)s1	none
COc1cc2c(cc1OC)C(COc1ccc(C(C)C)cc1)NCC2 (stereo not given)	tim10-1 inh 48.1 | tim10-1 confirm inactive
COCCOC(=O)c1[nH]c2c(c1C)C(=O)C(C(=O)OC)C(C)C2 (stereo not given)	none
O=C(Nc1cccc(F)c1)OC(CN1CCCCC1)C(F)(F)F (stereo not given)	none
Cc1c(Cl)cccc1NC(=S)/C(=C(\[O-])c1ccc(Cl)s1)[n+]1ccccc1	tim10-1 inh 47 | tim10-1 confirm 36
Cc1cc(OCCCn2ccnc2)cc(C)c1Cl	none
CCOC(=O)/C=C/C(=O)OCC(=O)Nc1ccc([N+](=O)[O-])cc1	tim10-1 inh 43 (no result: NALP1 inh) | tim10-1 confirm 59
CC1(C)C(=O)Nc2ccccc2N1C(=O)COc1ccccc1C#N	none (no result: NALP1 inh)
C=CCOc1ccccc1CN1CCCC(CCC(=O)N(C)CCc2ccccn2)C1 (stereo not given)	none
Cc1ccc(C(=O)NCC(=O)OCC(=O)c2ccc3c(c2)OCCO3)cc1C	none
N#Cc1cc(O)c(-n2nnc3ccccc32)cc1C#N	none
CCCc1[nH]c2ccc(C#N)cc2c1CCC	tim10-1 inh 52.7 | tim10-1 confirm 33.2
O=C(N/N=C/c1ccc([N+](=O)[O-])o1)c1cc(-c2cccc(Br)c2)nc2ccccc12	tim10-1 inh 44 | tim10-1 confirm inactive
CCN(CC)S(=O)(=O)c1ccc(/C=C/C(=O)NC2CCCCC2)cc1	tim10-1 inh 44.0 | tim10-1 confirm inactive
CCC(NC(=S)NC1CCCCC1)c1ccc(C(C)C)cc1 (stereo not given)	none
COc1ccc(C(C)=O)cc1CN(c1ccccc1OC)S(=O)(=O)c1cccs1	none
O=C(CSc1ccccc1)N1CCN(C(=O)c2ccco2)CC1	none
CCOC(=O)N1CCC(NC(=O)c2ccc3c(Cl)c4c(nc3c2)CCCC4)CC1	tim10-1 inh 40.9 | tim10-1 confirm inactive
O=C(O)CN1C(=O)/C(=C\C(Br)=C\c2ccccc2)SC1=S	tim10-1 inh 43 | tim10-1 confirm 35
Cc1cccc2c(=O)c(-c3ccc4c(c3)OCO4)c(NC(=O)c3ccco3)oc12	tim10-1 inh 42.2 | tim10-1 confirm inactive
O=C(c1ccccc1)c1ccc(OCCCN2CCCC2)cc1	none
Cc1ccc(CNC(=O)c2ccc(CNS(=O)(=O)c3ccc4c(c3)C(C)(C)C(=O)N4C)cc2)o1	none
COc1cc(C(C[N+](=O)[O-])c2c(C)[nH]c3ccccc23)ccc1O (stereo not given)	none
O=c1[nH]cnc2scc(C3COc4ccccc4O3)c12 (stereo not given)	none
COc1ccc(CCNC(=O)NC23CC4CC(CC(C4)C2)C3)cc1	tim10-1 inh 45 | tim10-1 confirm 35
Cc1nc(N2CCN(C(=O)COc3ccccc3)CC2)c2c(C)c(C)sc2n1	tim10-1 inh 41 | tim10-1 confirm inactive
CC(C)c1cc(-c2n[nH]c(=S)n2Cc2ccccc2)cs1	tim10-1 inh 46.6 | tim10-1 confirm inactive
CCOC(=O)C1CCCCN1Cc1ccc(-c2ccccc2)cc1 (stereo not given)	none
Cc1ccc(-c2nc3cccnc3s2)cc1NS(C)(=O)=O	tim10-1 inh 43.7 | tim10-1 confirm inactive
O=C(c1ccc(CS(=O)Cc2ccc(Cl)cc2)o1)N1CCN(c2cccc(Cl)c2)CC1 (stereo not given)	tim10-1 inh 40.1 | tim10-1 confirm inactive
O=C(NCCCN1CCOCC1)c1ccc(Cl)cc1Cl	none
CC1(C)CC(NC(=O)Cc2ccccc2)CC(C)(C)N1	none
CCOC(=O)/C=C/C(=O)Nc1cccc([N+](=O)[O-])c1	tim10-1 inh 56, NALP1 inh 81 | tim10-1 confirm 71
Clc1ccc2c(c1)c1ccccc1n2CN1CCOCC1	tim10-1 inh 53.9 | tim10-1 confirm inactive
COc1ccccc1NC(=S)N1CCN(c2nc(-c3ccccc3)cs2)CC1	tim10-1 inh 47.4 | tim10-1 confirm inactive
CC(C)c1ccc(NC(=O)CCCN2C(=O)NC(C)(C)C2=O)cc1	tim10-1 inh 57 (no result: NALP1 inh) | tim10-1 confirm inactive
CCCc1nn(C)c(C(=O)Nc2cccc(Cl)c2)c1Cl	none
N#Cc1ccc(COC(=O)C2CC(=O)N(CCc3ccccc3)C2)cc1 (stereo not given)	none (no result: NALP1 inh)
COc1ccc(NC(=O)c2nc(C)n(-c3ccc([N+](=O)[O-])cc3)n2)cc1	none
CCCCOP(=O)(c1ccc(N(C)C)cc1)C(O)c1ccccc1F (stereo not given)	tim10-1 inh 42.6 | tim10-1 confirm inactive
Cc1nc(-c2cccc(NC(=O)c3cccs3)c2)cs1	none
O=C(Nc1ccc(Cl)cc1)[C@@H]1[C@@H]2C(=O)N(c3ccc(Cl)cc3Cl)C(=O)[C@@H]2[C@H]2C=CC=NN21	tim10-1 inh 44.7 | tim10-1 confirm inactive
CCOC(=O)c1c2c(n(C)c1COC)C(=O)C(=O)c1ccc(Br)cc1-2	tim10-1 inh 48 (no result: NALP1 inh) | tim10-1 confirm inactive
CSc1ccccc1OCc1cc(C(=O)N2CCN(c3ncccn3)CC2)no1	tim10-1 inh 46 | tim10-1 confirm inactive
Cn1c(=O)c(C(=O)NNC(=O)c2cccc(Cl)c2)c(O)c2ccccc21	none
O=C(NCCC1=CCCCC1)NC12CC3CC(CC(C3)C1)C2	tim10-1 inh 41 | tim10-1 confirm 32
Cc1ccn2cc(-c3cccc(S(=O)(=O)N4CCCCC4)c3)nc2c1	tim10-1 inh 48.1 | tim10-1 confirm inactive
COc1ccc(NC(=O)c2cc3ccccc3o2)cc1OC	none

High-throughput results: PubChem, Sanford-Burnham Center for Chemical Genomics
